Test results taken from the supplement of paper PMC8728848.
Only a selection was taken, and the strongest signals are over-represented in it overall.

What was measured:
Assay in all cases: glycan array binding signal (z-score within array); higher = stronger binding
Conditions in all cases: glycan notation: IUPAC condensed, linker removed
[1] = target: Gal(b1-4)GlcNAc(b1-3)Gal(b1-4)GlcNAc(b1-3)[Gal(b1-4)GlcNAc(b1-3)Gal(b1-4)GlcNAc(b1-6)]GalNAc
Method in brief: (§1)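 Negative Z-scores can be read as non-binding. The Z-score is calculated within each array and then averaged across arrays of one protein sequence at different concentrations or buffers and across linkers. Arrays, 3228 in all, were curated from the Consortium for Functional Glycomics database and kept only where the protein sequence was available.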

Gal6S(b1-4)Glc = target: Gal6S(b1-4)Glc
Method in brief: as §1

[2] = target: GalNAc(a1-3)GalNAc(b1-3)Gal(a1-4)Gal(b1-4)Glc
Method in brief: as §1

GalNAc(b1-4)GlcNAc = target: GalNAc(b1-4)GlcNAc
Method in brief: as §1

GlcA(b1-3)Gal = target: GlcA(b1-3)Gal
Method in brief: as §1

GlcA(b1-6)Gal = target: GlcA(b1-6)Gal
Method in brief: as §1

[3] = target: GlcNAc(b1-3)Gal(b1-4)GlcNAc(b1-3)Gal(b1-4)GlcNAc(b1-3)Gal(b1-4)GlcNAc(b1-2)[GlcNAc(b1-3)Gal(b1-4)GlcNAc(b1-3)Gal(b1-4)GlcNAc(b1-3)Gal(b1-4)GlcNAc(b1-6)]Man(a1-6)[GlcNAc(b1-3)Gal(b1-4)GlcNAc(b1-3)Gal(b1-4)GlcNAc(b1-3)Gal(b1-4)GlcNAc(b1-2)Man(a1-3)]Man(b1-4)GlcNAc(b1-4)[Fuc(a1-6)]GlcNAc
Method in brief: as §1

[4] = target: GlcNAc(b1-3)Gal(b1-4)GlcNAc(b1-3)Gal(b1-4)GlcNAc(b1-3)Gal(b1-4)GlcNAc(b1-3)Gal(b1-4)GlcNAc(b1-2)Man(a1-3)[GlcNAc(b1-3)Gal(b1-4)GlcNAc(b1-3)Gal(b1-4)GlcNAc(b1-3)Gal(b1-4)GlcNAc(b1-3)Gal(b1-4)GlcNAc(b1-2)Man(a1-6)]Man(b1-4)GlcNAc(b1-4)[Fuc(a1-6)]GlcNAc
Method in brief: as §1

Kdn(a2-3)Gal(b1-4)Glc = target: Kdn(a2-3)Gal(b1-4)Glc
Method in brief: as §1

[5] = target: Man(a1-2)Man(a1-2)Man(a1-3)Man
Method in brief: as §1

[6] = target: Man(a1-2)Man(a1-3)[Man(a1-2)Man(a1-6)]Man(a1-6)[Man(a1-2)Man(a1-2)Man(a1-3)]Man(b1-4)GlcNAc(b1-4)GlcNAc
Method in brief: as §1

Man(a1-3)[Man(a1-6)]Man = target: Man(a1-3)[Man(a1-6)]Man
Method in brief: as §1

[7] = target: Neu5Ac(a2-3)Gal(b1-3)GlcNAc(b1-6)GalNAc
Method in brief: as §1

[8] = target: Neu5Ac(a2-3)Gal(b1-4)GlcNAc(b1-3)Gal(b1-4)GlcNAc(b1-2)Man(a1-3)[Neu5Ac(a2-3)Gal(b1-4)GlcNAc(b1-3)Gal(b1-4)GlcNAc(b1-2)Man(a1-6)]Man(b1-4)GlcNAc(b1-4)GlcNAc
Method in brief: as §1

[9] = target: Neu5Ac(a2-3)Gal(b1-4)GlcNAc(b1-6)[Neu5Ac(a2-3)Gal(b1-3)]GalNAc
Method in brief: as §1

[10] = target: Neu5Ac(a2-6)Gal(b1-3)GlcNAc(b1-3)[Gal(b1-4)GlcNAc(b1-6)]Gal(b1-4)Glc
Method in brief: as §1

Neu5Ac(a2-6)Gal(b1-4)Glc = target: Neu5Ac(a2-6)Gal(b1-4)Glc
Method in brief: as §1

[11] = target: Neu5Ac(a2-6)Gal(b1-4)GlcNAc(b1-2)Man(a1-3)Man(b1-4)GlcNAc(b1-4)GlcNAc
Method in brief: as §1

[12] = target: Neu5Ac(a2-6)Gal(b1-4)GlcNAc(b1-2)[Neu5Ac(a2-6)Gal(b1-4)GlcNAc(b1-4)]Man(a1-3)[GlcNAc(b1-4)][Neu5Ac(a2-6)Gal(b1-4)GlcNAc(b1-4)Man(a1-6)]Man(b1-4)GlcNAc(b1-4)GlcNAc
Method in brief: as §1

[13] = target: Neu5Ac(a2-6)Gal(b1-4)GlcNAc(b1-6)[Gal(b1-3)GlcNAc(b1-3)]Gal(b1-4)Glc
Method in brief: as §1

[14] = target: Neu5Ac(a2-6)GalNAc(b1-4)GlcNAc6S
Method in brief: as §1

[15] = target: Neu5Ac(a2-8)Neu5Ac(a2-3)Gal(b1-3)GalNAc(b1-4)[Neu5Ac(a2-3)]Gal(b1-4)Glc
Method in brief: as §1

[16] = target: Neu5Ac(a2-8)Neu5Ac(a2-3)[GalNAc(b1-4)]Gal(b1-4)Glc
Method in brief: as §1

[17] = target: Neu5Ac(a2-8)Neu5Ac(a2-8)Neu5Ac(a2-3)[GalNAc(b1-4)]Gal(b1-4)Glc
Method in brief: as §1

[18] = target: Neu5Gc(a2-3)Gal(b1-4)GlcNAc(b1-3)Gal(b1-4)GlcNAc(b1-2)Man(a1-3)[Neu5Gc(a2-3)Gal(b1-4)GlcNAc(b1-3)Gal(b1-4)GlcNAc(b1-2)Man(a1-6)]Man(b1-4)GlcNAc(b1-4)GlcNAc
Method in brief: as §1

[19] = target: Neu5Gc(a2-6)Gal(b1-4)GlcNAc
Method in brief: as §1

[20] = target: Neu5Gc(a2-8)Neu5Gc(a2-3)Gal(b1-4)GlcNAc(b1-3)Gal(b1-4)GlcNAc
Method in brief: as §1

[21] = target: Neu5Gc(b2-6)Gal(b1-4)GlcNAc
Method in brief: as §1

B1: a L Fucosidase (Streptosporangium roseum), D2B1P1_STRRD (protein)
chain: MRRKLLLVPAVGLLVIGSIFATQPVASADTPPVYEPTVESLNSHPVPQWFNDDKFGIFIHWGAYSVPAWGPRGSYAEWYGNYMNAGGSATNAHHKATYGQDFNYDAFLQQWKAEKFDPADWVKLFKDAGAKYFVLTSKHHEGMALWDSKSSGRDSVDLGPGRDLAKELFDAARKDEAKLKAGFYYSLYEWYNPAYTGRPATNPYTGAEIPYTGAPGGGDYVKDYMLPQMRELIDGYDPDIIWCDGQWEKPASYWNTAGVIADYYNKALNSGKEVAVANRCKIQSGNLDSPELDFQTPEYTVKPDIDPVKWESSRGIAHSYGYNQNEPEEDHLTSDQLVDSLVDIVSKNGNLLLDIGPKADGTIPEIQRQRLLDIGAWLKANGEAIYGTTYWNRAEEKGGPDDVRYTAKDATLYATALKWPGEQLTLGADLPVDHSTRITMLGSGARLSWSRDEQGRVVVNTPQEAGKHAYVFKIETPGVRSLLRTSSSLAKEIAPGRTISGELTVTNPGKRHTPATKLSLTVPQGWTATLGAPRVRPLGPGESVKVPISVSAPEGVAPAPYTLGLYQRTGRMGTTTALPLTVNRPNLSLGKPATQKSTGYDAPASRAVDGNTGGDWSAGSTTHTAEPEKQAWWQVDLGASARLDSVDVWNRLDCCADRLKDFWVMASDQPFTTDDLDQARTAPGVTAVHVGEQAGSPSKVKLPEGTRGRYVRIQLASPSNPLSLAEVQVRGSMARPNLSLGKPATQKSTGYDAPASRAVDGNTGGDWSAGSTTHTAEPEKQAWWQVDLGASARLDSVDVWNRLDCCADRLKDFWVMASDQPFTTDDLDQARTAPGVTAVHVGEQAGSPSKVKLPEGTRGRYVRIQLASPSNPLSLAEVQVRLEHHHHHHS
Which results are given for B1?
glycan array binding signal (z-score) [1]: -0.245; glycan array binding signal (z-score) (Gal6S(b1-4)Glc): -0.356; glycan array binding signal (z-score) [2]: -0.338; glycan array binding signal (z-score) (GalNAc(b1-4)GlcNAc): -0.528; glycan array binding signal (z-score) (GlcA(b1-3)Gal): -0.445; glycan array binding signal (z-score) (GlcA(b1-6)Gal): -0.444; glycan array binding signal (z-score) [3]: -0.512; glycan array binding signal (z-score) [4]: 1.09; glycan array binding signal (z-score) (Kdn(a2-3)Gal(b1-4)Glc): -0.16; glycan array binding signal (z-score) [5]: -0.582; glycan array binding signal (z-score) [6]: -0.104; glycan array binding signal (z-score) (Man(a1-3)[Man(a1-6)]Man): 0.008; glycan array binding signal (z-score) [7]: -0.493; glycan array binding signal (z-score) [8]: 0.456; glycan array binding signal (z-score) [9]: -0.417; glycan array binding signal (z-score) [10]: -0.585; glycan array binding signal (z-score) (Neu5Ac(a2-6)Gal(b1-4)Glc): -0.462; glycan array binding signal (z-score) [11]: -0.533; glycan array binding signal (z-score) [12]: -0.202; glycan array binding signal (z-score) [13]: -0.507; glycan array binding signal (z-score) [14]: -0.481; glycan array binding signal (z-score) [15]: -0.521; glycan array binding signal (z-score) [16]: -0.558; glycan array binding signal (z-score) [17]: -0.388; glycan array binding signal (z-score) [18]: 0.548; glycan array binding signal (z-score) [19]: -0.317; glycan array binding signal (z-score) [20]: -0.268; glycan array binding signal (z-score) [21]: -0.474
